According to PubChem BioAssay (NCI):
This is part of a sample that, as a whole, favours compounds with a hit. Of some 83,000 tested, about 20% had one in any assay.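 Single-concentration screen, 48 h exposure, 96-well plates. Endpoint: percent growth. Below 10 = active.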 Active and inactive are the calls of the source.

tested on: NCI-H23 lung; experiment: NCI-60 one-dose screen, 48 h (100 = growth as untreated, 0 = no growth, -100 = all killed); settings: 10 µM unless noted

For `CCCCCCCCCCCCCCCCCCOc1ccccc1CC(=O)OCCC[N+](C)(C)C`, which growth is on record?
The growth was 46.4% (inactive).

Which growth does the source give for `Cn1c(-c2c(N)n(Cc3cccnc3)c3nc(C#N)c(C#N)nc23)nc2ccccc21` here?
Its growth is 92.2% (inactive).

With `COc1ccc(-c2nc3ccc4[nH]ncc4c3c3c2CCCC3)cc1B(O)O` as the compound, how does the growth read?
Its growth is 72.2% (inactive).

Which growth does the source give for `COc1ccc(/C=N/C2=C(C#N)C(c3ccc(OC)cc3)c3ccc4ccccc4c3O2)cc1` (stereo unspecified) here?
Its growth is 75.5% (inactive).

How did the growth turn out when `COC1=CC(=O)C[C@@H](C)[C@]12Oc1c(Cl)c(OC)cc(OC)c1C2=O` was run?
The growth was 93.5% (inactive).

`Cc1ccc(NS(=O)(=O)c2ccc3c(c2)C2OCCC2C(c2ccc(C(=O)C(C)C)cc2)N3)cc1C` (stereo unspecified) was tested. Which growth did it give?
The growth was 38.7% (inactive).

Which growth does the source give for `NC(=O)c1ccc[n+](Cc2ccc(Cl)cc2Cl)c1` here?
Its growth is 102% (inactive).

With `CC(=O)OC1CCC2(C)C(=CC3C4CCC(=O)C4(C)CCC32)C1` (stereo unspecified) as the compound, how does the growth read?
Its growth is 102% (inactive).

With `CNC(=O)CCN1CCN(CC/C=C2\c3ccccc3Sc3ccc(Cl)cc32)CC1` as the compound, how does the growth read?
The growth was 91% (inactive).

For `Clc1ccc(-c2c3ccc(=[N+]4CCCCC4)cc-3oc3cc(N4CCCCC4)ccc23)cc1`, which growth is on record?
Its growth is -85.2% (active).

How did the growth turn out when `Cc1nc2c(c(N3CCCc4ccccc43)n1)CCC2` was run?
The growth was 25.5% (inactive).

Which growth does the source give for `N#Cc1c2c(nn(-c3ccccc3)c1=O)C(O)=C([N+](=O)[O-])C(c1ccccc1)C2` (stereo unspecified) here?
Its growth is 86% (inactive).

With `c1ccc2c(c1)nc(CN1CCOCC1)n1cc(N3CCCC3)nc21` as the compound, how does the growth read?
Its growth is 94% (inactive).

Which growth does the source give for `N=C1C(c2nc(-c3ccc(Br)cc3)cs2)=C(O)CN1Cc1cccnc1` here?
The growth was 81.9% (inactive).

How did the growth turn out when `CC/C=C\C[C@H](O)C/C=C1/C(=O)C=C[C@@H]1C/C=C\CCCCO` was run?
Its growth is 60.9% (inactive).

Which growth does the source give for `O=C(CCc1nnc(CN(c2ccccc2)c2ccccc2)o1)c1nc2ccccc2[nH]1` here?
The growth was 85.1% (inactive).

How did the growth turn out when `Cc1ccc(NCCN(C)C)c2c(=O)c3ccccc3sc12` was run?
Its growth is 40.5% (inactive).

With `O=C(N/N=C/c1ccncc1)c1ccc(C(F)(F)F)nc1Nc1cccc(C(F)(F)F)c1` as the compound, how does the growth read?
Its growth is 21.4% (inactive).

`CC1(c2ccccc2)NC(=O)N(NC(=O)CSc2nc(-c3cccs3)nc3ccccc23)C1=O` (stereo unspecified) was tested. Which growth did it give?
Its growth is 89.7% (inactive).

`NC(=O)c1ccc[n+]([C@@H]2O[C@H](COP(=O)([O-])OP(=O)(O)OC[C@H]3O[C@@H](n4cnc5c(N)ncnc54)[C@H](O)[C@@H]3O)[C@@H](O)[C@H]2O)c1` was tested. Which growth did it give?
Its growth is 103% (inactive).

How did the growth turn out when `COc1cc(C2CC(c3cc(OC)c(OCCCOc4ccc(-n5c(/C=C/c6ccccc6)nc6ccccc6c5=O)cc4)c(OC)c3)=NO2)cc(OC)c1OC` (stereo unspecified) was run?
Its growth is 112% (inactive).

Which growth does the source give for `COc1cc(Cn2ncc3ccc(NC(=O)c4cc5ccccc5oc4=N)cc32)cc(OC)c1OC` here?
The growth was 80.8% (inactive).

Which growth does the source give for `CCOc1c(C#N)nnc2c(C#N)c(NC(=O)c3ccccc3)nn12` here?
The growth was 90.8% (inactive).

`COc1cc2c(cc1-c1c(C)noc1C)ncc1nc(C3CCCCC3)n(C3CCC(OC(F)F)CC3)c12` (stereo unspecified) was tested. Which growth did it give?
The growth was 40.8% (inactive).

For `Cc1cc(=O)[nH]c(N=Nc2c(O)[nH]c3ccccc23)n1`, which growth is on record?
Its growth is 100% (inactive).

How did the growth turn out when `COc1ccc(/C=C/c2c(C(=O)/C=C/c3ccc(F)cc3)c(C)nc3ccccc23)cc1` was run?
Its growth is 47.8% (inactive).

With `CCCCN(CCCC)CC(C)(C)C(O)c1ccc(OC)c2ccccc12` (stereo unspecified) as the compound, how does the growth read?
Its growth is -1.81% (active).

How did the growth turn out when `Cc1c(C)c2c(c(C)c1OCC(=O)O)CC[C@@](C)(CCC[C@@H](C)CCC[C@@H](C)CCCC(C)C)O2` was run?
Its growth is -30.8% [50 µM] (active).

Which growth does the source give for `Cn1c(I)c(C#C[Si](C)(C)C)c(=O)n(C(=O)c2ccccc2)c1=O` here?
Its growth is 51.7% (inactive).

`O=C(NCCCNc1cc(-c2cn(-c3ccccc3)nc2-c2cccc(O)c2)ccn1)c1ccc(F)cc1` was tested. Which growth did it give?
Its growth is 42% (inactive).

How did the growth turn out when `Cc1ccc2c(c1)Sc1c(ccc3ccccc13)N2` was run?
The growth was 74.7% (inactive).

How did the growth turn out when `O=C(Nc1ccc(-n2cc(-c3ccncc3)c(-c3ccc(Cl)c(O)c3)n2)cc1)N1CCOCC1` was run?
Its growth is 111% (inactive).

With `Cc1cccc(Cc2cnc(NC(=O)c3ccc4nnsc4c3)s2)c1` as the compound, how does the growth read?
Its growth is 92.7% (inactive).

With `CC(=O)c1ccc(NCC(=O)Nc2ccccn2)cc1` as the compound, how does the growth read?
The growth was 96.4% (inactive).

How did the growth turn out when `COC(=O)c1ccc(C2Nc3ccc(S(=O)(=O)Nc4ccc(C)c(C)c4)cc3C3OCCC23)cc1` (stereo unspecified) was run?
Its growth is 59.5% (inactive).

Which growth does the source give for `Cc1ccc(-c2cc(-c3cccnc3)[nH]c(=O)c2C#N)cc1` here?
The growth was 103% (inactive).

With `Cn1ccc2c(c1=O)C(=O)c1nccc3c1c-2nc1ccccc13` as the compound, how does the growth read?
Its growth is -66.6% (active).

`CCc1ccccc1-n1c(N)c(C#N)c(-c2ccc(N(C)C)cc2)c(C#N)c1=O` was tested. Which growth did it give?
The growth was 96.2% (inactive).

tested on: NCI-H226 lung; experiment: as above; settings: 10 µM unless noted

How did the growth turn out when `CCCCCCCCCCCCCCCCCCOc1ccccc1CC(=O)OCCC[N+](C)(C)C` was run?
Its growth is 78% (inactive).

`Cn1c(-c2c(N)n(Cc3cccnc3)c3nc(C#N)c(C#N)nc23)nc2ccccc21` was tested. Which growth did it give?
The growth was 98.4% (inactive).

With `COc1ccc(-c2nc3ccc4[nH]ncc4c3c3c2CCCC3)cc1B(O)O` as the compound, how does the growth read?
The growth was 61.2% (inactive).

Which growth does the source give for `COc1ccc(/C=N/C2=C(C#N)C(c3ccc(OC)cc3)c3ccc4ccccc4c3O2)cc1` (stereo unspecified) here?
The growth was 74.5% (inactive).

Which growth does the source give for `COC1=CC(=O)C[C@@H](C)[C@]12Oc1c(Cl)c(OC)cc(OC)c1C2=O` here?
The growth was 99.9% (inactive).

Which growth does the source give for `Cc1ccc(NS(=O)(=O)c2ccc3c(c2)C2OCCC2C(c2ccc(C(=O)C(C)C)cc2)N3)cc1C` (stereo unspecified) here?
Its growth is 45.3% (inactive).

For `NC(=O)c1ccc[n+](Cc2ccc(Cl)cc2Cl)c1`, which growth is on record?
Its growth is 99.3% (inactive).

With `CC(=O)OC1CCC2(C)C(=CC3C4CCC(=O)C4(C)CCC32)C1` (stereo unspecified) as the compound, how does the growth read?
The growth was 107% (inactive).

`CNC(=O)CCN1CCN(CC/C=C2\c3ccccc3Sc3ccc(Cl)cc32)CC1` was tested. Which growth did it give?
The growth was 121% (inactive).

`Clc1ccc(-c2c3ccc(=[N+]4CCCCC4)cc-3oc3cc(N4CCCCC4)ccc23)cc1` was tested. Which growth did it give?
Its growth is -87.6% (active).

`Cc1nc2c(c(N3CCCc4ccccc43)n1)CCC2` was tested. Which growth did it give?
The growth was 10.9% (inactive).

For `N#Cc1c2c(nn(-c3ccccc3)c1=O)C(O)=C([N+](=O)[O-])C(c1ccccc1)C2` (stereo unspecified), which growth is on record?
The growth was 102% (inactive).

With `c1ccc2c(c1)nc(CN1CCOCC1)n1cc(N3CCCC3)nc21` as the compound, how does the growth read?
The growth was 93.6% (inactive).

With `N=C1C(c2nc(-c3ccc(Br)cc3)cs2)=C(O)CN1Cc1cccnc1` as the compound, how does the growth read?
The growth was 98.8% (inactive).

How did the growth turn out when `CC/C=C\C[C@H](O)C/C=C1/C(=O)C=C[C@@H]1C/C=C\CCCCO` was run?
Its growth is -23.9% (active).

With `O=C(CCc1nnc(CN(c2ccccc2)c2ccccc2)o1)c1nc2ccccc2[nH]1` as the compound, how does the growth read?
The growth was 107% (inactive).

For `Cc1ccc(NCCN(C)C)c2c(=O)c3ccccc3sc12`, which growth is on record?
The growth was 32.3% (inactive).

Which growth does the source give for `O=C(N/N=C/c1ccncc1)c1ccc(C(F)(F)F)nc1Nc1cccc(C(F)(F)F)c1` here?
The growth was 23.7% (inactive).

`CC1(c2ccccc2)NC(=O)N(NC(=O)CSc2nc(-c3cccs3)nc3ccccc23)C1=O` (stereo unspecified) was tested. Which growth did it give?
The growth was 91.1% (inactive).

For `NC(=O)c1ccc[n+]([C@@H]2O[C@H](COP(=O)([O-])OP(=O)(O)OC[C@H]3O[C@@H](n4cnc5c(N)ncnc54)[C@H](O)[C@@H]3O)[C@@H](O)[C@H]2O)c1`, which growth is on record?
Its growth is 117% (inactive).

`COc1cc(C2CC(c3cc(OC)c(OCCCOc4ccc(-n5c(/C=C/c6ccccc6)nc6ccccc6c5=O)cc4)c(OC)c3)=NO2)cc(OC)c1OC` (stereo unspecified) was tested. Which growth did it give?
The growth was 110% (inactive).

How did the growth turn out when `COc1cc(Cn2ncc3ccc(NC(=O)c4cc5ccccc5oc4=N)cc32)cc(OC)c1OC` was run?
The growth was 88.6% (inactive).

With `CCOc1c(C#N)nnc2c(C#N)c(NC(=O)c3ccccc3)nn12` as the compound, how does the growth read?
Its growth is 92.6% (inactive).

For `COc1cc2c(cc1-c1c(C)noc1C)ncc1nc(C3CCCCC3)n(C3CCC(OC(F)F)CC3)c12` (stereo unspecified), which growth is on record?
Its growth is 62.2% (inactive).

Which growth does the source give for `Cc1cc(=O)[nH]c(N=Nc2c(O)[nH]c3ccccc23)n1` here?
The growth was 97.9% (inactive).

How did the growth turn out when `COc1ccc(/C=C/c2c(C(=O)/C=C/c3ccc(F)cc3)c(C)nc3ccccc23)cc1` was run?
Its growth is 67.3% (inactive).

Which growth does the source give for `CCCCN(CCCC)CC(C)(C)C(O)c1ccc(OC)c2ccccc12` (stereo unspecified) here?
Its growth is 51.7% (inactive).

Which growth does the source give for `Cc1c(C)c2c(c(C)c1OCC(=O)O)CC[C@@](C)(CCC[C@@H](C)CCC[C@@H](C)CCCC(C)C)O2` here?
Its growth is 2.79% [50 µM] (active).

How did the growth turn out when `Cn1c(I)c(C#C[Si](C)(C)C)c(=O)n(C(=O)c2ccccc2)c1=O` was run?
Its growth is 79.6% (inactive).

`O=C(NCCCNc1cc(-c2cn(-c3ccccc3)nc2-c2cccc(O)c2)ccn1)c1ccc(F)cc1` was tested. Which growth did it give?
Its growth is 58.9% (inactive).

For `Cc1ccc2c(c1)Sc1c(ccc3ccccc13)N2`, which growth is on record?
Its growth is 75.4% (inactive).

With `O=C(Nc1ccc(-n2cc(-c3ccncc3)c(-c3ccc(Cl)c(O)c3)n2)cc1)N1CCOCC1` as the compound, how does the growth read?
The growth was 103% (inactive).

With `Cc1cccc(Cc2cnc(NC(=O)c3ccc4nnsc4c3)s2)c1` as the compound, how does the growth read?
Its growth is 102% (inactive).

`CC(=O)c1ccc(NCC(=O)Nc2ccccn2)cc1` was tested. Which growth did it give?
The growth was 91.3% (inactive).

For `COC(=O)c1ccc(C2Nc3ccc(S(=O)(=O)Nc4ccc(C)c(C)c4)cc3C3OCCC23)cc1` (stereo unspecified), which growth is on record?
The growth was 85.9% (inactive).

`Cc1ccc(-c2cc(-c3cccnc3)[nH]c(=O)c2C#N)cc1` was tested. Which growth did it give?
Its growth is 99.2% (inactive).

Which growth does the source give for `Cn1ccc2c(c1=O)C(=O)c1nccc3c1c-2nc1ccccc13` here?
Its growth is 83.1% (inactive).

With `CCc1ccccc1-n1c(N)c(C#N)c(-c2ccc(N(C)C)cc2)c(C#N)c1=O` as the compound, how does the growth read?
Its growth is 98.6% (inactive).
